Screening results as filed in PubChem BioAssay.
NS1 function inh – qHTS Assay for Inhibitors of Influenza NS1 Protein Function; Potency, µM (doses to about 46.1 µM), without a hit: top-dose activity, positive = more growth; hit rate 0.4% among 270,000; AID 2326, 2010; calls by dose curve; also: actives are rising curves; nearly all actives have a fitted effect of over 50% in size
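Compounds were scored for reversing the slow growth caused by influenza A NS1 in S. cerevisiae, measured by optical density at 600 nm. Assay medium contained 2% galactose at pH 6.0; NS1-free yeast of the same strain were the positive control.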
HCV inh – qHTS Assay for Inhibitors of Hepatitis C Virus (HCV); Huh7.5.1 HCVcc-Cre infection, luciferase reporter, 44 h; Potency, µM (series often up to 41.8 µM), inactives show at the highest dose activity change, negative = inhibition, hits mostly inhibitors; hit rate 3.4% among 340,000; AID 651820, 2012; also: % is scaled to controls: 0 for no effect and ±100 for the full control effect
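1,000 cells/well; 4 h culture; + compound; + HCVcc-Cre (~0.5 moi); 44 h; luciferase substrate, RT 15 min; read 15 sec.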
Pf growth 48h – Primary qHTS for delayed death inhibitors of the malarial parasite plastid, 48 hour incubation. P. falciparum luciferase growth in erythrocytes, 48 h. Potency, µM (titrated, usually from 28.7 µM), inactives show top-dose activity change, negative = inhibition, usual class: inhibitors. hit rate 5.9% among 310,000. AID 504832, 2011; also: % is scaled to controls: 0 for no effect and ±100 for the full control effect
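Growth was read as firefly luciferase luminescence after a 48 h, 37 C, 5% CO2 exposure of compounds to reporter-bearing P. falciparum cultures (0.1% parasitemia, 2% hematocrit final) in Albumax-supplemented RPMI 1640.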
Vaccinia mCherry – qHTS for Stage-Specific Inhibitors of Vaccinia Orthopoxvirus: mCherry Reporter Primary qHTS | Potency, µM (top dose mostly 36.5 µM), for inactives: top-dose activity change, negative = inhibition, most hits filed as inhibitors | Vaccinia virus mCherry reporter infection, fluorescence | hit rate 0.63% among 310,000; calls by dose curve; tested in A549 cells; also: % is scaled to controls: 0 for no effect and ±100 for the full control effect; nearly all actives have a fitted effect of over 35% in size
VACV Venus inh – qHTS for Stage-Specific Inhibitors of Vaccinia Orthopoxvirus: Venus Reporter Primary qHTS; Vaccinia virus Venus reporter expression, fluorescence; Potency, µM (titrated, usually from 36.5 µM), for the others: at the top dose activity change, negative = inhibition, most hits filed as inhibitors; hit rate 0.46% among 330,000; calls by dose curve; tested in A549 cells; also: % is scaled to controls: 0 for no effect and ±100 for the full control effect; nearly all actives have a fitted effect of over 30% in size
Pf growth 96h – Primary qHTS for delayed death inhibitors of the malarial parasite plastid, 96 hour incubation. P. falciparum luciferase reporter growth, 96 h. Potency, µM (series often up to 28.7 µM), inactives show top-dose activity change, negative = inhibition, most hits filed as inhibitors. hit rate 6.9% among 320,000. AID 504834, 2011; also: % is scaled to controls: 0 for no effect and ±100 for the full control effect
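P. falciparum expressing integrated firefly luciferase, in erythrocytes at 2% hematocrit, 0.05% parasitemia, incubated with compounds 96 h at 37 C, 5% CO2. Growth inhibition read as loss of luminescence; two-generation exposure targets delayed-death apicoplast inhibitors.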
An asterisk follows results filed as active; [ ] = dose if it differs, or a comment. This is a sample that favours compounds with a hit; in the whole collection about 11% have one here. Unless noted, calls follow the shape of the dose curve; as a rule, active = well fitted inhibition curve with a large enough effect; inconclusive = small, poorly fitted or top-dose-only effect, or another doubt; inactive = no such curve, though single readings can be large or run the other way. Potency is read from the fitted curve at half-maximal effect.

For Cc1nc2sc3c(c2c(=O)o1)CCC3 the results were NS1 function inh -10%, HCV inh 16%, Pf growth 48h 45%, VACV Venus inh 26% and Pf growth 96h inconclusive.
Cc1cccc(N(CC(=O)NC2CCCCC2)C(=O)CCCC(=O)Nc2ccccn2)c1 was read as NS1 function inh -13%, HCV inh -12%, Pf growth 48h 12µM*, Vaccinia mCherry -10%, VACV Venus inh -8% and Pf growth 96h -22%.
Screening CCCC[N+](CC#CCO)(CC#Cc1ccccc1)CCCC returned NS1 function inh 0%, HCV inh 14%, Pf growth 48h inconclusive, Vaccinia mCherry -9%, VACV Venus inh -4% and Pf growth 96h inconclusive.
For CCOc1ccccc1NC(=O)COc1coc(CN2CCCc3ccccc32)cc1=O the results were HCV inh 13µM*, Pf growth 48h 13µM*, Vaccinia mCherry inconclusive, VACV Venus inh -22% and Pf growth 96h inconclusive.
Cc1cccc(N2CCN(C3=NC(=O)C(=C4CCCCC4)S3)CC2)c1 was read as NS1 function inh -5%, HCV inh inconclusive, Pf growth 48h 10µM* and Pf growth 96h 34%.
`COc1ccc(OCC(=O)Sc2ccc(C)cc2)cc1` gave NS1 function inh -51%, HCV inh 42%, Pf growth 48h 13%, VACV Venus inh -21% and Pf growth 96h inconclusive.
For COc1cccc(N2CCN(c3ccc4nnc(CCC(=O)N5CCC(C)CC5)n4n3)CC2)c1 the results were NS1 function inh 1%, HCV inh 1%, Pf growth 48h 8.3µM*, Vaccinia mCherry inconclusive, VACV Venus inh -11% and Pf growth 96h 29%.
Screening Cc1nc2cc(NC(=O)c3ccc(Cl)cc3)ccc2n1C returned NS1 function inh inconclusive, HCV inh inconclusive, Pf growth 48h 164% and Pf growth 96h inconclusive.
For COc1ccc2c(c1)[C@H]1[C@H](CO2)[C@H](c2ccccc2)[C@]2(C)C(=O)Nc3ccccc3C(=O)N12 the results were HCV inh inconclusive, Pf growth 48h inconclusive, Vaccinia mCherry -25%, VACV Venus inh inconclusive and Pf growth 96h inconclusive.
For Cc1ccc(C2C3=C(CCCC3=O)OC3=C2C(=O)CCC3)cc1 the results were NS1 function inh -5%, HCV inh 24%, Pf growth 48h 1%, Vaccinia mCherry -17%, VACV Venus inh -10% and Pf growth 96h 37%.
Screening CCNC(=O)NCCNC(=O)c1cc(OCC(F)(F)F)ccc1OCC(F)(F)F returned NS1 function inh 5%, HCV inh -10%, Pf growth 48h 2.9µM*, Vaccinia mCherry inactive, VACV Venus inh -16% and Pf growth 96h 207%.
O=C(COc1ccc(F)cc1Cl)Nc1ccc(N2CCOCC2)cc1N1CCOCC1 was read as HCV inh 22µM*, Pf growth 48h 9.3µM*, Vaccinia mCherry -14%, VACV Venus inh -12% and Pf growth 96h inconclusive.
Screening Cn1c2c(c(=O)n(C)c1=O)C(C(F)(F)F)(C(F)(F)F)N=C(c1ccc(Cl)cc1)N2 returned NS1 function inh -143%, HCV inh 1.6µM*, Pf growth 48h inconclusive, Vaccinia mCherry inconclusive, VACV Venus inh inconclusive and Pf growth 96h 1.5µM*.
`CCOC(=O)C1CCCN(C(=O)c2cn(C)c3ccc(S(=O)(=O)N(C)C)cc3c2=O)C1` (configuration not stated) gave NS1 function inh 10%, HCV inh 15% and Pf growth 96h 0.93µM*.
C=CCSc1nnc(-c2nnc(SCC=C)n2CC)n1CC was read as NS1 function inh 0%, HCV inh -3%, Pf growth 48h 10µM*, Vaccinia mCherry -12%, VACV Venus inh -5% and Pf growth 96h 12µM*.
`CC1CCCCN1CCNC(=O)c1ccc2c(=O)n(CCc3ccccc3)c(=O)[nH]c2c1` (configuration not stated) gave NS1 function inh 2%, HCV inh 11µM*, Pf growth 48h -18%, Vaccinia mCherry -14%, VACV Venus inh -11% and Pf growth 96h -16%.
Screening COc1cc(NC(=O)c2noc3c2CCC3)c(OC)cc1Cl returned NS1 function inh -9%, HCV inh inconclusive, Pf growth 48h 2.6µM*, Vaccinia mCherry inactive, VACV Venus inh -5% and Pf growth 96h 462%.
For CCOC(=O)N1CCN(C(=O)c2cn(C)c3ccc(S(=O)(=O)N4CCOCC4)cc3c2=O)CC1 the results were NS1 function inh -6%, HCV inh -15%, Pf growth 48h 9% and Pf growth 96h 12µM*.
Screening CCCc1c(NC(=O)Nc2ccc(F)cc2)cnn1-c1ccc(Cl)cc1 returned NS1 function inh 0%, HCV inh 15%, Pf growth 48h 6.6µM*, Vaccinia mCherry -15%, VACV Venus inh inconclusive and Pf growth 96h inconclusive.
Cc1nc2ccccc2cc1C(=O)NCc1ccco1 was read as NS1 function inh 4%, HCV inh -8%, Pf growth 48h 1%, VACV Venus inh -14% and Pf growth 96h 4%.
`CN(C)S(=O)(=O)N1CCN(c2ccccc2Cl)CC1` gave NS1 function inh -5%, HCV inh 17%, Vaccinia mCherry -7%, VACV Venus inh -9% and Pf growth 96h 49%.
For CC(C)C(=O)NCc1cc(-c2ccccc2)no1 the results were NS1 function inh 3%, HCV inh 17%, Pf growth 48h -41%[5.75 µM], Vaccinia mCherry -11%, VACV Venus inh -10% and Pf growth 96h 5.2µM*.
Screening O=S(=O)(c1ccc(-c2csc(=Nc3ccc(F)cc3)n2CCCCCCO)cc1)N1CCCC1 returned Vaccinia mCherry inconclusive and VACV Venus inh -28%.
